Test results as given in article PMC4336329 (PLoS ONE, 2015).
Among all 310,000 compounds or so, about 14,000 (4.5%) showed an effect of 50% or more. The effect is printed as a negative number. Only a selection was taken, and strong results are over-represented in it overall.

Target: human ether-à-go-go-related gene (hERG) potassium channel (human, UniProt Q12809)
Test: primary screen, population patch clamp on CHO cells stably expressing hERG; higher = less effect of the substance
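Further: peak tail current of the secondary pulse compared with the same well before compound.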

Sequence of human ether-à-go-go-related gene (hERG) potassium channel (Q12809 whole entry, looked up): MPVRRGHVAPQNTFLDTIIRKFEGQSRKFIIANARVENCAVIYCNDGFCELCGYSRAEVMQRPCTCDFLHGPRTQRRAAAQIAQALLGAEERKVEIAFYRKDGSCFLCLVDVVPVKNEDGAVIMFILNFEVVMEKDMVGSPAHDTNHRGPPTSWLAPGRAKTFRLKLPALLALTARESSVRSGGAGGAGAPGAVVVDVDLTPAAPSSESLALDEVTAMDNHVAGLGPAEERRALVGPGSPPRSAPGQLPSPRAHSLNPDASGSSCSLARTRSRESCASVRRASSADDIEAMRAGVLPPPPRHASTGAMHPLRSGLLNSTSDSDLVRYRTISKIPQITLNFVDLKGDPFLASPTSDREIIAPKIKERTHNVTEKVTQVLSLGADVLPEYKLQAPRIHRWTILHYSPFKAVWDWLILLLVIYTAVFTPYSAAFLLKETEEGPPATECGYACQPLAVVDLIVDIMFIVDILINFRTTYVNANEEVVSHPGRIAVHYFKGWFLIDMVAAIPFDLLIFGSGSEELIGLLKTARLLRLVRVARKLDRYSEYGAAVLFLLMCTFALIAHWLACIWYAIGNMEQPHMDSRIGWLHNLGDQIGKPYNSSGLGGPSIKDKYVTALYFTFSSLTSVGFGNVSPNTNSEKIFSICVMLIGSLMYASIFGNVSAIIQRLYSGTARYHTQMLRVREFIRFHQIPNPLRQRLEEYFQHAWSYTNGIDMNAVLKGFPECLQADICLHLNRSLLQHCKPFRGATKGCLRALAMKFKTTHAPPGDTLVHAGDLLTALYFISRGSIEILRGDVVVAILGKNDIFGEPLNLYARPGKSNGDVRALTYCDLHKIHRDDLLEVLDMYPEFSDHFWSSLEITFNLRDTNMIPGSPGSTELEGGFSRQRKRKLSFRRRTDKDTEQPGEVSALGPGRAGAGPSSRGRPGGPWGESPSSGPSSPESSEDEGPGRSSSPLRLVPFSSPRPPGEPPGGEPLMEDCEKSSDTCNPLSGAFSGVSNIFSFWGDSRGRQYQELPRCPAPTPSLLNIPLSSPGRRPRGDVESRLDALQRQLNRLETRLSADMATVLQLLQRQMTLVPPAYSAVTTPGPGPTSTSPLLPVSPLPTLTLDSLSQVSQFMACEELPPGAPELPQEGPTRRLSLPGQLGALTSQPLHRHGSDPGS

Structure (SMILES)	hERG current change (%, negative = inhibition) at 10uM [%]
O=C(CNC(=O)c1cccs1)NCC(=O)OCc1ccc(Cl)cc1	-17.5
Cc1cc(Nc2ccccc2O)c2ccccc2n1.Cl	-18.6
C(=N\N1CCOCC1)/c1ccsc1.O=P(O)(O)O	18.8
O=C(Nc1ccc(N2CCN(C(=O)c3ccc(Cl)cc3)CC2)cc1)c1ccc(Br)o1	-75.3
COc1ccc(N2CC(C(=O)N3CCC4(CC3)CC(=O)c3ccccc3O4)CC2=O)cc1 (centres unmarked)	-78.1
O=C(CN1CCOCC1)c1ccc2cc[nH]c2c1	8.82
Cc1nc2cc(NCc3nc4ccccc4n3Cc3ccccc3)ccc2n1C	-82
OC(CN1CCN(Cc2ccccc2)CC1)c1ccccc1 (centres unmarked)	-30.3
CCCCn1c(SCC(=O)NC2CC2)nc2ccccc2c1=O	-4.62
Cc1ccc(C)c(-c2cc(C(=O)Nc3cccnc3)c3ccccc3n2)c1	-61
Clc1ccc(-n2ncc3c(NCCCn4ccnc4)ncnc32)cc1	-26.1
CCCNC(=O)c1ccc(N2CCC3(CC2)CC(c2ccccc2)=NO3)c(NC(=O)c2cccc(C)c2)c1	-18.6
COc1ccc(-c2[nH]ncc2CN(CCO)Cc2cccs2)c(F)c1	4.65
CCOc1ccc(NCc2cccn2-c2nnc(N3CCC(C(=O)NCCCN4CCCCC4CC)CC3)s2)cc1 (centres unmarked)	-68
COc1ccc(Cn2c(=O)n(Cc3ccco3)c(=N)c3c4c(sc32)COC(C)(C)C4)cc1	-15.9
N#Cc1ccc(COc2ccc(CCO)cc2-n2nc3ccccc3n2)cc1	-66.6
CCc1ccc(NC(=O)Cn2c(=O)n(CCC(=O)NC3CCN(Cc4ccccc4)CC3)c(=O)c3ccccc32)cc1	1.83
COc1ccc(OCC(=O)N2CCCC(CO)(CCOc3ccccc3)C2)cc1 (centres unmarked)	-46.8
CC(C)[C@H](NC(N)=O)C(=O)NCCc1ccc(Cl)cc1Cl	-27
O=C(CCC1CCN(Cc2ccc(C#CCCO)cc2)CC1)NC1CC1	-46.7
O=C1CC(=O)N(CCc2ccccc2)C(=O)N1CCc1ccccc1	6.19
Cc1ccc2c(CN3CCCCC3)cc(=O)oc2c1C	-1.49

Structure (SMILES)	hERG current change (%, negative = inhibition) at 10uM [%]
O=C(NCCCc1ccncc1)C1CCC(=O)N(CCc2cccc(F)c2)C1 (centres unmarked)	-51.8
CN1CCc2c(sc(N)c2C(N)=O)C1	6.59
CCOP(=S)(OCC)Oc1cc(C)oc(=O)c1Cl	19.6
COc1cccc(CC(=O)Nc2nc3ccccc3[nH]2)c1	10.7
O=C(c1cccnc1)N1CCC(Oc2ccc(C(=O)N3CCCC(O)C3)cc2)CC1 (centres unmarked)	-0.912
Cc1nc(Nc2ccc(C(=O)O)cc2)nc(Nc2ccc(C(=O)O)cc2)c1[N+](=O)[O-]	15.3
O=C(/C=C/c1ccc(Cl)cc1)NCCCn1ccnc1	-55.8
CC(=O)c1cccc(NC(=O)CCCNC(=O)c2ccc(Cl)cc2)c1	2.99
COc1cc2c(C(=O)N3CCN(C4CCCCC4)CC3)cn(CC(C)C)c(=O)c2cc1OC	-63.3
COc1ccc2c(C)cc(SC3CCOC3=O)nc2c1 (centres unmarked)	-0.712
COc1ccc(N2CCN(CCCNC(=O)Cn3c(=O)c4cccn4c4ccccc43)CC2)cc1	-43.7
CCOC(=O)C1(Cc2ccc(OC)cc2)CCN(C(=O)c2sc(C)nc2C)CC1	1.86
Cc1ccc(-n2cc(CNC(C)Cn3cncn3)c(-c3ccc(F)cc3)n2)cc1 (centres unmarked)	-60.7
CCOc1ccc(/C(CCC(=O)O)=N/NC(=S)NC(C)C)cc1	14.1
COCCNC(=O)c1cccc(OC2CCN(Cc3ccc(F)c(OC)c3)CC2)c1	-16.2
Cc1cc(OCCN2CCCC2)ccc1C(C)C	-22.5
Cc1cc(C)c(NC(=O)COC(=O)c2c(C)noc2C)c(Cl)c1	13.8
CCOc1ccc(-c2nc(N)ncc2Oc2cccc(OC)c2)c(O)c1	6.7
O=C(Cc1ccc(Cl)cc1)Nc1cccc(S(=O)(=O)Nc2ccccc2F)c1	11.9
CCn1cnc2cc(NCc3cccs3)ccc21	-15.9
CCCOC(=O)c1ccccc1C(=O)OCCC	-3.24
CC(=O)Nc1nc2c(c3c1c(=O)oc1ccccc13)CCCCC2	-7.1

Structure (SMILES)	hERG current change (%, negative = inhibition) at 10uM [%]
CC(=O)c1ccc(S(=O)(=O)N2CCC(Oc3ccc(-n4cnnn4)cc3)CC2)cc1	21.9
CC(Sc1nc2ccccc2c(=O)n1CC1CCCO1)C(=O)N(C)Cc1ccccc1 (centres unmarked)	-59.8
Cc1cc(Cl)ccc1OCC(=O)Nn1c(C)ccc1C	3.73
CCCOc1ccc(C(=O)Nc2cccnc2)cc1	3.01
Cc1cc(C)nc(N2CCC(C(=O)Nc3ccc4c(c3)OCO4)CC2)n1	-5.31
CC[C@@H](C)[C@H](NC(=O)OC(C)(C)C)c1nnc(S(=O)(=O)Cc2cc(C)ccc2C)o1	4.09
CCOC(=O)N1CCC(N2Cc3cccc(C(=O)Nc4ccccc4OC)c3C2=O)CC1	-79.2
CCOC(=O)C1(CCCc2ccccc2)CCN(C(=O)c2cc(C)nc(C)n2)CC1	-16.4
O=C(Nc1ccccc1C(F)(F)F)C1CCN(C(=O)c2cccs2)CC1	10.5
Cc1ccc(-n2nc3c(=O)n(CC(=O)NCCC4=CCCCC4)nc(C)c3c2C)cc1	2.08
COc1ccc(CCNS(=O)(=O)c2ccc(Cl)cc2)cc1OC	-6.54
COc1cccc(-c2nc(CS(=O)(=O)CC(=O)NCCCN3CCOCC3)c(C)o2)c1	7.17
CCOc1cccc2cc(C(=O)N3CCOCC3)c(=O)oc12	14.6
O=C(CCCCCNC(=O)c1ccccc1)N/N=C/c1ccccc1	-9.98
Cc1ccc(S(=O)(=O)N2CCCC(C(=O)NC3CCCC3)C2)cc1Cl (centres unmarked)	17.8
COCCn1c(=O)c2c(nc3n2CC(C)CN3CCc2ccccc2)n(C)c1=O (centres unmarked)	-56.6
S=C(NCc1ccccc1)N1CCCCC1	-1.03
CCOc1cc(CNCCCN2CCOCC2)cc(Br)c1OCC(=O)Nc1cccc(C(F)(F)F)c1.Cl	-70.3
CCOC(=O)CC(NS(=O)(=O)c1ccc2[nH]cc(C(=O)O)c(=O)c2c1)c1ccc(OCC)c(OC)c1 (centres unmarked)	-1.02
O=C(Cc1ccccc1)N1CCN(C/C=C/c2ccccc2)CC1	-19.5
Cc1ccc(Cn2nnc3c(=O)n(CC(=O)c4ccccc4)cnc32)cc1	-0.591
CC(C)(/C=N/O)/[N+]([O-])=C/c1ccccc1	20.1

Structure (SMILES)	hERG current change (%, negative = inhibition) at 10uM [%]
CCc1[nH]c(=S)c(C#N)c2c1CCCC2	14.9
CCn1c(COc2ccc(=O)n(-c3ccccc3)n2)nnc1SCc1ccc(C)cc1	-59.9
CCc1nc(OCCN(C)C)c2oc3ccccc3c2n1	-4.1
CCN1CCC(NC(=O)Nc2cccc(C(F)(F)F)c2)CC1	-51.1
Cc1cc(C(=O)N/N=C/c2sccc2C)no1	17.2
COc1cc(SC)ccc1C(=O)N1CCN(Cc2ccccc2)CC1	-62.7
O=C(CCN1C(=O)c2ccccc2C1=O)N1CCN(Cc2ccc(Cl)cc2Cl)CC1	-53.4
COc1ccc(NC(=S)N2CCCN(Cc3cc(C)ccc3C)C2)cc1	-12.7
O=C(CSc1nncs1)Nc1cc(-c2ccccc2)nn1-c1ccccc1	-39.1
Cc1c(C(=O)N2CCC(N3CCSCC3)CC2)oc2c(F)cccc12	-34.9
CC(=O)Nc1cccc(NC(=O)CSc2ccc(-c3cccnc3)nn2)c1	7.43
CCOc1ccc(-c2nc(CN3CCCC(C(=O)N4CCOCC4)C3)c(C)o2)cc1 (centres unmarked)	-26.5
Cc1ccc(N2CCN(C3=NC(=O)C(Cc4ccccc4)S3)CC2)cc1 (centres unmarked)	-40.1
O=C(c1coc(=O)c2ccccc12)N1CCN(Cc2ccccc2)CC1	-51.2
Cc1cc2cc(C#N)c(NCCNC(=S)NCCCN3CCOCC3)nc2cc1C	-24.5
C[C@@H](CN1C2=NC[C@H](C)N2C[C@H]1Cc1ccc(O)cc1)NC(=O)CCC1CCCCC1	-11.9
COc1cccc(NC(=O)CCN2C(=O)c3ccccc3Sc3ncccc32)c1	12.7
COc1ccc2[nH]c3c(=O)n(CCCCC(=O)NCCC(C)C)c(=S)[nH]c3c2c1	16.3
COc1cccc(N2CCN(C3CC(=O)N(c4ccc(F)c(Cl)c4)C3=O)CC2)c1 (centres unmarked)	-12.6
O=C(CNc1ccc(Br)cc1)NNC1=NCCC1	1.72
